Bioassay records deposited in PubChem by National Center for Advancing Translational Sciences (NCATS).
G9a block = qHTS Assay for Inhibitors of Histone Lysine Methyltransferase G9a; Potency, µM (top dose mostly 102 µM), for inactives: at the highest dose activity, negative = inhibition, hits mostly inhibitors; actives 8.8% (n = 350,000); G9a H3K9 monomethylation, AlphaScreen, 2 h; further: potency means the concentration at half of the fitted maximal effect; nearly all actives have a fitted effect of over 75% in size
Target sequence (Q96KQ7 913-1193 limits assumed): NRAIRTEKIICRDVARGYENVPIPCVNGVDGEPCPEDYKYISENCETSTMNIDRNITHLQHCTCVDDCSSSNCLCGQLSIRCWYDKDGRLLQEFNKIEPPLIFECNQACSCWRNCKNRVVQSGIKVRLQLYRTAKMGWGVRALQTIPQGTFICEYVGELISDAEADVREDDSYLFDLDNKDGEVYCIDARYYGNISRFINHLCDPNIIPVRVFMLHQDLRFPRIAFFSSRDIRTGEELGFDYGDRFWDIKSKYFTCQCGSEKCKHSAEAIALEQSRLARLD
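AlphaScreen read-out: biotin-H3K9 peptide (500 nM) methylation by 20 nM enzyme with 20 uM SAM, 2 h at room temperature after 15 min compound preincubation; anti-monomethyl H3K9 antibody plus donor/acceptor beads, 10 min dark.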
Tau fibril FP = qHTS for Inhibitors of Tau Fibril Formation, Fluorescence Polarization; Microtubule-associated protein tau (Homo sapiens), P10636; Potency, µM (doses to about 57.7 µM), for the others: top-dose activity, negative = inhibition, actives largely listed as inhibitors; K18 P301L tau heparin fibrillization, Alexa594 FP, 6 h; actives 0.39% (n = 280,000); AID 1468, 2008; further: potency means the concentration at half of the fitted maximal effect; nearly all actives have a fitted effect of over 55% in size
Target sequence (P10636 561-689 P618L limits assumed): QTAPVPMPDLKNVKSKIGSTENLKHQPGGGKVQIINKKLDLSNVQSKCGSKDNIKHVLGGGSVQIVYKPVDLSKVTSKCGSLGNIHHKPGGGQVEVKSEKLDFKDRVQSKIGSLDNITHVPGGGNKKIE
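Quantitative HTS format: compounds meet 15 uM recombinant K18 P301L tau and Alexa 594-tau tracer in 100 mM sodium acetate pH 7; 20 uM heparin triggers fibrillization at 37 C over 6 hr; FP gives the signal.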
Tau fluor counter = Counterscreen qHTS for Inhibitors of Tau Fibril Formation, Fluorescence Polarization; Potency, µM (highest dose often 57.7 µM), inactives show at the highest dose activity change, negative = decrease; tau K18 P301L Alexa594 fluorescence, heparin fibrillization; AID 1463, 2008; actives 0.93% (n = 280,000); further: potency means the concentration at half of the fitted maximal effect; nearly all actives have a fitted effect of over 55% in size
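Human K18 P301L tau (15 uM unlabeled plus 0.24 uM Alexa 594-labeled, final) in 100 mM sodium acetate pH 7 was mixed with compound and 20 uM heparin and incubated 6 hr at 37 C.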
Tau fibril ThT = qHTS for Inhibitors of Tau Fibril Formation, Thioflavin T Binding. actives 2.1% (n = 270,000). recombinant tau K18 P301L, heparin-induced fibrillization, ThT fluorescence. Potency, µM (highest dose often 57.4 µM), for inactives: top-dose activity, negative = inhibition, usual class: inhibitors; further: potency means the concentration at half of the fitted maximal effect; nearly all actives have a fitted effect of over 55% in size
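Fibril formation assay: tau K18 P301L at 15 uM with trace Alexa 594 label, heparin inducer 20 uM, pH 7 sodium acetate buffer, 37 C for 6 hr; endpoint ThT signal.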
FBPA coupling cs = qHTS Assay for Inhibitors of Fructose-1,6-bisphosphate Aldolase from Giardia Lamblia: Coupling assay counterscreen; coupling enzyme system counterscreen, AmpLite Red fluorescence; activity change, negative = inhibition, % at 58.2 µM, hits read low; actives 0.67% (n = 290,000); in the data active means activity change below about -30%
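Fluorescence at 525 nm excitation and 598 nm emission measured inhibition of the coupled detection system without aldolase. Compounds (at 57.5 uM final) were preincubated 10 min at room temperature with coupling enzyme reagent before a 20 min substrate/AmpLite Red step.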
Sfp PPTase inh = qHTS Assay for Inhibitors of Bacillus subtilis Sfp phosphopantetheinyl transferase (PPTase) | Biochemical Sfp PPTase activity, qHTS | actives 3.5% (n = 310,000) | 4'-phosphopantetheinyl transferase ffp (Bacillus subtilis), Q9F4F7 | Potency, µM, for the others: largest response in the series, negative = inhibition, hits mostly inhibitors;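 further: the enzyme is Sfp with the accession as filed and its product quenches rhodamine fluorescence; potency means the concentration at half of the fitted maximal effect; 0% = enzyme reaction without inhibitor and -100% = no enzyme wells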
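Fluorescence-quenching assay: 15 nM Sfp-PPTase preincubated 15 min at room temperature with compound, then 5 uM rhodamine-CoA and 12.5 uM BHQ-2-labelled YbbR peptide added. Fluorescence (ex 525/em 598 nm) read at start and after 30 min; difference gives rate.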
Starred values were filed as active, the others as inactive; ? = inconclusive; . = no result shown; [ ] = another dose, or the depositor's remark. Most compounds without a hit are left out; they make up all but 11% or so of the library. Unless noted, the call rests on the fitted dose curve; in most records, active means well fitted curve in the direction sought with a large enough effect; inconclusive means small, poorly fitted or top-dose-only effect, or another doubt; inactive means no such curve, though single readings can be large; an effect the other way counts as inactive or inconclusive. Unless noted, on the % scale 0 is the no-effect control and ±100 the full control effect.

SMILES | G9a block | Tau fibril FP | Tau fluor counter | Tau fibril ThT | FBPA coupling cs | Sfp PPTase inh
O=S(=O)(c1ccc(F)cc1)c1nc(-c2ccccc2F)oc1N1CCCCC1 | ? | 2% | -11% | -7% | 1 | ?
N#CC1=C(N)Oc2cc3ccccc3cc2C1c1cccs1 (centres undefined) | 8%[0.0925 µM] | ? | ? | -7% | -7 | 79µM*
COc1cc(C=C2C(=O)OC(C)(C)OC2=O)cc(Cl)c1OCC(=O)Nc1ccccc1 | -3% | -6% | 2% | -10% | 8 | 22%
CCOc1ccc(CCNC(=O)c2cc3c(=O)n(C)c4ccccc4c3n2C)cc1OCC | ? | -2% | -12% | -13% | . | .
CCOc1ccc(N2CC(NC(=O)c3ccc4ccccc4c3)CC2=O)cc1 (centres undefined) | -21% | . | . | . | . | .
Oc1ccc2ccccc2c1/C=N/Nc1nnc(-c2ncc[nH]2)c2ccccc12 | 7%[12.7 µM] | ? | 8.9µM*[quencher] | 4µM* | -4 | 10%
CC[C@@](N)(C(=O)O)c1ccc(C(=O)O)cc1 | . | -6% | -8% | -9% | 4 | -5%
CC(C)N(Cc1ccccc1)C(=O)CN1C(=O)COc2ccc(S(=O)(=O)N3CCCCCC3)cc21 | 18% | 9% | -5% | -3% | 0 | 8%
CC(C)(C)OC(=O)NC(Cc1ccccc1)C(=O)NC1COC2CC(n3ccc(=O)[nH]c3=O)OC12 (centres undefined) | . | . | . | . | -1 | 1%
O=C(CSc1nccn1Cc1ccc(F)cc1)Nc1ccc2c(c1)OCO2 | -38%[59 µM] | 6% | -12% | 2% | . | .
CC(=O)Nc1ccc(NCc2cccs2)cc1 | . | . | . | . | 5 | 3%
Cc1[nH]c2ccccc2c1/C=N/NC(=O)c1cc(-c2ccccc2)n[nH]1 | . | ? | 16µM*[quencher] | . | -1 | 2%
Cc1ccc(-n2nc(C(=O)NCc3ccc(F)cc3Cl)c3c4ccccc4n(C)c3c2=O)cc1 | 1%[59 µM] | -7% | 2% | 6% | . | .
O=C(NCC1CC1)Nc1ccc(Cl)cc1 | 14% | . | . | . | -1 | 7%
Cc1csc(NC(=O)CSc2ncc(-c3ccccc3)[nH]2)n1 | 3.2µM* | 12% | -24% | -7% | 2 | 11%
COc1cc(OC)c(OC)cc1/C=N/n1c(C)nnc1C | -2%[59 µM] | 2% | 5% | -2% | 1 | 14%
CCC(=O)N1c2ccc(S(=O)(=O)CCC(=O)NC3CCCC3)cc2CC1C (centres undefined) | -12%[0.501 µM] | -1% | 4% | -5% | -2 | 3%
CCOC(=O)C1CCCN(Cc2cc(Br)c(OC)cc2OC)C1 (centres undefined) | ? | 5% | 11% | -4% | -4 | -21%
COc1cccc2cc(-c3ccnc(=S)[nH]3)oc12 | 0% | ? | -19% | 28µM* | 2 | 5%
Cc1ccc(-n2nc(CO)c(C(=O)NCc3cccnc3)n2)cc1 | 7%[59 µM] | -5% | -3% | 6% | . | .
CCN(CC)C(=O)C1CCCN(Cc2ccc(OC)c(C)c2C)C1 (centres undefined) | ? | 5% | 3% | 3% | 1 | 50µM*
Cn1nnnc1SCCNCc1cccc2ccccc12 | 50µM* | -3% | 0% | -10% | 2 | 1%
O=C1CC(N2CCN(c3ccccc3)CC2)C(=O)N1c1ccc2c(c1)OCCO2 (centres undefined) | -40%[59 µM] | 4% | -4% | -12% | -4 | 8%
O=[N+]([O-])c1ccccc1OCCNCc1ccccc1 | 7.9µM* | . | . | . | -1 | -20%
COc1ccc(CN2CCN(S(=O)(=O)c3ccc(C)cc3)CC2)cc1Br | 7.1µM* | -8% | -25% | -7% | -4 | ?
Cn1c(-c2ccc(F)cc2)cnc1SCC(=O)N1CCCc2ccccc21 | 45µM* | -1% | 0% | -9% | 2 | -7%
CCN(CC)CCNC(=O)c1ccc(NC(=O)c2ccc(Cl)c(S(=O)(=O)Nc3ccccc3OC)c2)cc1 | 50µM* | -3% | ? | -13% | 6 | -9%
